# Screening results deposited in PubChem by National Center for Advancing Translational Sciences (NCATS).
# Shown are actives, neighbours in structure and some others; about 2.9% of the full set was active somewhere.
# MmCpn inh = blocks the Methanococcus maripaludis chaperonin Mm-Cpn. purified Mm-Cpn ATPase, ADP Transcreener TR-FRET. Potency, µM (series often up to 76.9 µM), for inactives: at the top dose activity, negative = inhibition, hits mostly inhibitors. actives 0.031% (n = 330,000); active = well fitted inhibition curve with a large enough effect; inconclusive = small, poorly fitted or top-dose-only effect; note: potency is the fitted concentration of half-maximal effect; % is set by controls: 0 for no effect and ±100 for the full control effect; nearly all actives have a fitted effect of over 80% in size
#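 Measured: ADP formation by purified Mm-CPN. Conditions: 25 nM protein, 10 uM ATP, Tris pH 7.4 with Mg2+, K+ and DTT, 37°C for 30 min. Detection: Transcreener HTRF after 30 min at room temperature.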
# Rango release inh = inhibitors of RanGTP-induced Rango-importin beta complex dissociation; Biochemical FRET Rango-importin beta, RanGTP-induced dissociation; O95149+P62826; AID 540253; Potency, µM (top dose mostly 46.1 µM), without a hit: at the top dose activity change, negative = inhibition; actives 0.071% (n = 340,000); note: potency is the fitted concentration of half-maximal effect; % of control where 0% means no effect; nearly all actives have a fitted effect of over 45% in size
#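 Compounds sat 5 min at room temperature with 0.1 uM Rango biosensor plus 0.25 uM importin beta, then FRET pre-read. RanGTP-RCC1 (0.6 uM Ran, 2mM GTP, 0.2 uM RCC1) added for 45 min, and the CFP/YFP post-read measured blocked complex dissociation.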
# Rango-impB inh = Rango-importin beta binding inhibition; Rango CFP/YFP FRET sensor + importin beta, 45 min; Potency, µM (highest dose often 92.2 µM), inactives show top-dose inhibition of complex formation; actives 0.031% (n = 340,000); AID 540263;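 note: potency is the fitted concentration of half-maximal effect; 0% = DMSO wells and 100% = buffer wells lacking importin beta; nearly all actives have a fitted effect of over 15% in size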
# Target sequence (Q14974 whole entry, looked up): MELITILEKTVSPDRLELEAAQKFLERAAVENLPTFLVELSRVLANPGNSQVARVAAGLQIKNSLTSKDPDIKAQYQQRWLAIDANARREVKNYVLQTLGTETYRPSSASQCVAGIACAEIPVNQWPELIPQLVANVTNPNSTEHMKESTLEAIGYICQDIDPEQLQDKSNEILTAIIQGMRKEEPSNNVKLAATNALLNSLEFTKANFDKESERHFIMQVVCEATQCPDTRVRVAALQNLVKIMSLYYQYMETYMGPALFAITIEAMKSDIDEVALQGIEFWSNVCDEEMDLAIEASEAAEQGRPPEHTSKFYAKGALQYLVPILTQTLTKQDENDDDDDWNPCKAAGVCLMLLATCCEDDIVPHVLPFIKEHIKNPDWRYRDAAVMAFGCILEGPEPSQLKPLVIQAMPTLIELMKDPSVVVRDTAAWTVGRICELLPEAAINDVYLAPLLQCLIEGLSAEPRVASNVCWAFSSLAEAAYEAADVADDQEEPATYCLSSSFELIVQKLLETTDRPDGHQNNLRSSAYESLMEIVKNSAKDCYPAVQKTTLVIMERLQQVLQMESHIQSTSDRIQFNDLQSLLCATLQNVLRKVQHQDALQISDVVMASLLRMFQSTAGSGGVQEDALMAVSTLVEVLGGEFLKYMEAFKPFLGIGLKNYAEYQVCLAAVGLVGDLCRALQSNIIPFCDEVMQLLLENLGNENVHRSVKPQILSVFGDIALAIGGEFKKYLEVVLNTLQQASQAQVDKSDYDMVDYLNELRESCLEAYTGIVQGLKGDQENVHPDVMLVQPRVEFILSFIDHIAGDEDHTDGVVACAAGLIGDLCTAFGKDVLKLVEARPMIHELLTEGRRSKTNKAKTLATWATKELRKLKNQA
#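 FRET biosensor Rango (snurportin 1 IBB between N-terminal EYFP and C-terminal Cerulean), 50 nM in PBS/1 mM DTT/0.02% Tween-20/0.1% BSA, preincubated 5 min RT with compound; 0.125 microM importin beta added, 45 min RT, CFP/YFP FRET ratio read.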
# D3 ag = agonists of human D3 dopamine receptor | P35462 | AID 652048 | D3R DiscoveRx beta-arrestin cells, luminescence, 90 min | max activation, % | actives 0.58% (n = 410,000); in the data active = max activation above about 30%; note: 0% is about no effect
#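 Cells at 1500/well, incubated overnight, then treated with pinned compounds (dopamine as control) for 90 min at 37 degrees C. DiscoveRx reagent added for 30 - 60 minutes at room temperature; luminescence read.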
# D3 antag = antagonists of human D3 dopamine receptor | P35462 | D3R cells, DiscoveRx beta-arrestin luminescence, antagonist mode; active compounds read low | max response, negative = inhibition, % | actives 2.5% (n = 360,000) | AID 652054; in the data active = max response below about -50%; inconclusive = no clear call, values can overlap the other calls; note: % is set by controls: 0 for no effect and ±100 for the full control effect
#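 Cells expressing the human receptor were seeded at 1500 cells/well, incubated overnight at 37 degrees C in 5% CO2, then exposed to library compounds with dopamine controls for 90 minutes at 37 degrees C before luminescent detection.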
# PTAP TSG101 blk = blocks PTAP/TSG101 interaction to inhibit HIV-1 budding; Q99816; Fluorescence polarization, FITC-PTAP peptide / Tsg101 binding; Potency, µM (top dose mostly 115 µM), for the others: at the top dose activity change, negative = inhibition, actives largely listed as inhibitors; 340,000 tested, under 10 active; AID 493005; active = well fitted inhibition curve with a large enough effect in the main read-out, with a control signal flat, not every such curve was filed as active; inconclusive = small, poorly fitted or top-dose-only effect, or effect the other way, or a change in a side signal; inactive = no such curve, though single readings can be large or run the other way; note: potency is the fitted concentration of half-maximal effect; % of control where 0% means no effect
#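 Tsg101 binding domain (10 uM final) was mixed with compound and a FITC-labeled PTAP peptide (50 nM final) in HEPES pH 7.5 buffer with NaCl, Tween 20, EDTA and TCEP; fluorescence polarization was read after 20 min at r.t.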
# The depositor's hits bear a star; u = inconclusive; x = no result given. Unless noted, calls come from the whole dose curve.
SMILES,MmCpn inh,Rango release inh,Rango-impB inh,D3 ag,D3 antag,PTAP TSG101 blk
CCOc1cc(N2CCOCC2)c(OCC)cc1NC(=O)c1cccc(N(C)C)c1,0%,-7%,-4%,6,16,0%
CN(C)S(=O)(=O)c1cc(NC(=O)CN2CCN(c3ccc(O)cc3)CC2)ccc1Cl,1%,8%,2%,26,14,0%
CCOc1ccccc1CNC(=O)C1CCN(c2nn3cc(-c4ccc(F)cc4)nc3s2)CC1,x,x,x,5,x,x
COc1ccc(C(CNC(=O)CN(C)S(=O)(=O)c2ccc(C)cc2)N2CCCC2)cc1 (stereo unspecified),1%,9%,-1%,-14,-99*,-2%
CCN(C(=O)c1cc(S(=O)(=O)N2CCc3ccccc32)cn1C)c1cccc(C)c1,x,x,x,-11,x,x
Cc1occc1C(=O)Nc1cccc(Cl)c1Cl,-3%,12%,5%,0,1,-4%
COc1cccc(-c2nc3c(c(C)nn3-c3ccccc3)c3cc(OC)c(OC)cc23)c1,x,x,x,13,x,x
COc1ccccc1-c1noc(CSc2nnc(Cc3ccccc3)n2-c2ccc(C)c(C)c2)n1,x,x,x,18,x,x
CCCn1nc([N+](=O)[O-])c(C(C#N)c2nc3ccccc3o2)c(Cl)c1=O (stereo unspecified),-1%,19%,0%,-6,-61*,-4%
Cc1ccc(S(=O)(=O)/C(C#N)=C/c2c(N3CCC(C(N)=O)CC3)nc3ccccn3c2=O)cc1,-1%,13µM*,u,-3,u,-5%
O=C1c2ccccc2C(=O)N1CC1CO1 (stereo unspecified),x,0%,0%,63*,-2,0%
Cc1cc2nc3n(c2cc1C)CC1CC(C(=O)NCC2CC2)N(C)C31 (stereo unspecified),2%,48%,-1%,-13,-11,-6%
CCOC(=O)c1cnn(CCOC(=O)C2CC2)c1NC(=O)C1CC1,0%,-5%,-3%,8,-99*,x
O=S1(=O)OC(c2ccc(O)cc2)(c2ccc(O)cc2)c2ccccc21,x,x,x,-6,x,x
CCOC(=O)CN1C(=O)C(C)(C)Oc2ccc(C(=O)Nc3ccccc3OC)cc21,2%,17%,1%,3,-95*,-9%
CC1=C(C(=O)Nc2c(C)cc(C)cc2C)C2(CCN(C(C)C)CC2)OC1=O,x,x,x,-11,x,x
C(=C\c1ccccc1)/CN1CCN(C(c2cccc3ccccc23)c2nnnn2Cc2ccccc2)CC1 (stereo unspecified),x,x,x,-11,u,x
CN(C)S(=O)(=O)N(CC(=O)Nc1ccc(Br)cc1F)c1ccccc1,x,x,x,-3,x,x
O=C(CN1CCCCCC1)Nc1cccc([N+](=O)[O-])c1,-2%,-11%,-1%,-7,-83*,0%
CN(C)c1ccc(C(CNC(=O)c2ccc(C(C)(C)C)cc2)N2CCOCC2)cc1 (stereo unspecified),x,x,x,-5,x,x
Cc1c(Cl)cccc1NC(=O)c1ccc2nc(C(C)C)oc2c1,x,x,x,7,x,x
CCOC(=O)c1cc2c(=O)n3ccccc3nc2n(CC2CCCO2)c1=NC(=O)c1cccc(C)c1 (stereo unspecified),x,x,x,2,x,x
O=C(C1=C(O)C(=O)N(c2nc3ccc(Cl)cc3s2)C1c1ccco1)c1ccco1 (stereo unspecified),-21%,16µM*,u,-22,16,-1%
Cc1nc2ccc([N+](=O)[O-])cc2[nH]1,-2%,-16%,-2%,-2,-2,-2%
CC1OC(CC(=O)O)CC2=C1C(=O)c1c(O)cccc1C2=O (stereo unspecified),x,-15%,5%,-23,-94*,-4%
SMILES,MmCpn inh,Rango release inh,Rango-impB inh,D3 ag,D3 antag,PTAP TSG101 blk
COc1ccc2cc1Oc1cc3c(cc1OC)CC[N+](C)(C)[C@H]3Cc1ccc(cc1)Oc1c(OC)c(OC)cc3c1[C@@H](C2)[N+](C)(C)CC3,x,x,x,-7,x,x
COc1ccc(C2=Nc3ccccc3NC(c3cccs3)=N2)cc1,x,x,x,11,x,x
CCCn1c(SCC(=O)Nc2cccc(C)n2)nc2c1c(=O)n(C)c(=O)n2C,3%,-5%,-3%,5,8,1%
CSc1nsc(/C=C/Nc2ccc(O)cc2C)c1C#N,-2%,u,u,-3,-55*,20%
O=C(Nc1ccccc1)OCC1CCCN2CCCCC12 (stereo unspecified),2%,4%,9%,-14,-53*,-3%
Cc1ccnc(NC(=O)c2ccc(C(=O)c3ccccc3)cc2)c1,-1%,0%,3%,-8,-55*,-2%
CCn1c(SCC(=O)Nc2nc(C)c(C(=O)OC)s2)nnc1C(C)C,0%,27%,-1%,2,2,-5%
C(=C\c1ccccc1)/CN1CCN(C(c2cccs2)c2nnnn2C2CCCC2)CC1 (stereo unspecified),x,x,x,-15,-86*,x
CCOC(=O)c1c(NC(=O)C2CCCCC2)sc2c1CCN(C(C)C)C2,0%,-6%,0%,-12,-60*,-6%
CCc1ccc(NC(=O)c2sc3nc(C)c(Cl)c(C)c3c2N)cc1,x,x,x,-3,x,x
COC(=O)[C@H](Cc1ccccc1)NC(=O)C1(OC(C)=O)CC(OC(C)=O)C(OC(C)=O)C(OC(C)=O)C1 (stereo partly specified),-2%,1%,3%,11,-3,-17%
COc1cc(-c2ccc3c(=O)c4ccccc4sc3c2)cc(OC)c1OC,u,u,-3%,60*,101,1%
CCOC(=O)c1ccc(N=C2SC(C(=O)Nc3ccccc3)CC(=O)N2C)cc1 (stereo unspecified),x,x,x,3,x,x
COc1ccccc1CN1[C@@H](CC(=O)O)c2ccccc2S1(=O)=O,x,4%,0%,8,-54*,-2%
CN1CCN(Cc2ccc(Sc3ccc(Cl)cc3)c([N+](=O)[O-])c2)CC1,1%,23%,2%,-44,-55*,1%
Cc1ccc(OCCn2cc(C(=S)N3CCCC3)c3ccccc32)cc1C,u,-7%,0%,1,-54*,0%
COc1cc2[nH]c(=O)n(Cc3ccc(C(=O)N4CCN(c5cc(Cl)ccc5C)CC4)cc3)c(=O)c2cc1OC,x,x,x,-16,x,x
CCN(CC)CCn1c(NCc2ccc(OC)cc2)nc2ccccc21,x,7%,6%,-14,-67*,-3%
CCOc1ccccc1NC(=O)CSc1nc2ccccc2nc1Cc1ccc(C)cc1,x,x,x,2,x,x
